Most compounds without a hit are left out; they make up all but 7% or so of the library.
GRIN3A LBD mod: modulators (binders) of human NR3A ligand-binding domain; NR3A LBD differential scanning fluorimetry, Tm shift; 0% = protein alone, 100% = glycine-bound protein; 340,000 compounds, 2.5% hits; AID 1259313; Tm shift relative to glycine control, % at 25 µM;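 active = melting temperature shift of at least 10% of the positive control shift, at one fixed dose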
rCAG RNA binder: molecules binding r(CAG) RNA repeats; r(CAG) RNA repeat, TO-PRO-1 dye displacement fluorescence; inhibition, % at 3 µM; 370,000 compounds, 1.3% hits; AID 651821;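 active = inhibition above the plate cutoff, the mean of all test compounds on that plate plus 3 SD, cut at about 35% in these data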;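 note: 0% = DMSO alone and 100% = 100 µM mitoxantrone as full dye displacement; higher means more dye released from RNA so lower well fluorescence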
ADAM17 inh: inhibitors of human ADAM17 | recombinant ADAM17, EDANS/DABCYL FRET peptide cleavage | inhibition, % at 6.95 µM | P78536 | 370,000 compounds, 0.83% hits;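 active = inhibition above the mean of compounds lying between control limits plus 3 SD, set per campaign, cut at about 8.5% in these data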;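 note: 0% = DMSO-only wells as the low control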
ADAM10 inh: ADAM10 inhibition, QFRET primary screen. O14672. recombinant ADAM10, EDANS/DABCYL FRET peptide cleavage, 3 h. inhibition, % at 7 µM. 370,000 compounds, 0.62% hits;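 active = inhibition above a per-campaign cutoff equal to the mean of compounds falling between control-based bounds plus 3 SD, cut at about 20% in these data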;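 note: 0% = DMSO wells while the 100% control is not disclosed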
proKLK7 act: proKLK7 (human) activation, primary screen; purified proKLK7, EDANS-DABCYL substrate fluorescence; 100% is mature enzyme control, 0% vehicle; activation, % at 7 µM; P49862; 370,000 compounds, 0.9% hits;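 active = activation above the mean of all tested compounds plus 3 SD, computed per campaign excluding outliers beyond control limits, cut at about 13% in these data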
AHR activator: human AHR activation; P35869; AHR-responsive luciferase reporter cells, luminescence; activation, % at 5 µM; 320,000 compounds, 2.5% hits; AID 2796; in the data active = activation above about 47%;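 note: 0% = vehicle wells and 100% = reference agonist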
Target sequence (P35869 whole entry, looked up): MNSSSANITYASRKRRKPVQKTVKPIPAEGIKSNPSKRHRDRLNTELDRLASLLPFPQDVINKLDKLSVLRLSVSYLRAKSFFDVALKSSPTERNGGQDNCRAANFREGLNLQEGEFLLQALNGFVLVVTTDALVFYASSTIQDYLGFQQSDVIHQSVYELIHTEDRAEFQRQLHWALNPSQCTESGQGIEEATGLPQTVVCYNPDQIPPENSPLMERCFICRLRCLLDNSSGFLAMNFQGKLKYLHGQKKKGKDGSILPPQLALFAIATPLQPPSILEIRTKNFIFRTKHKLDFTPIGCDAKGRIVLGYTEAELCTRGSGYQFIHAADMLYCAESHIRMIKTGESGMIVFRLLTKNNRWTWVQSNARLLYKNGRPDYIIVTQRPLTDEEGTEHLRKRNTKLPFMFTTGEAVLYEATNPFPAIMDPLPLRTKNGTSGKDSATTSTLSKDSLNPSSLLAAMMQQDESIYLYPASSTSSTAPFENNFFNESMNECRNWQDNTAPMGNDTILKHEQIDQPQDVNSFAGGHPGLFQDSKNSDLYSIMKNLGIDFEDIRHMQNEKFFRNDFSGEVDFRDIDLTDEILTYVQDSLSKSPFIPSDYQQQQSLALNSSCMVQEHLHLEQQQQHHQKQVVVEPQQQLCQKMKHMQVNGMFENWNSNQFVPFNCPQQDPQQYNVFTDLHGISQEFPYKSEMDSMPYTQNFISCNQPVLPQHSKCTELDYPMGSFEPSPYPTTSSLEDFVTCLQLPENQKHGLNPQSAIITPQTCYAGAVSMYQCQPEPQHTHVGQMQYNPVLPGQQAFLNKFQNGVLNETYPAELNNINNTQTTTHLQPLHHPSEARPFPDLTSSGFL
* hit, by the source's call; . = no result shown.

SMILES	GRIN3A LBD mod	rCAG RNA binder	ADAM17 inh	ADAM10 inh	proKLK7 act	AHR activator
CCOc1cc(C(c2c(C)[nH][nH]c2=O)c2c(C)[nH][nH]c2=O)cc([N+](=O)[O-])c1O	0.6	4.3	-0.1	-0.9	-0.3	-0.2
O=C(Nc1cccc(NC(=O)c2ncn[nH]2)c1)c1cccc(Cl)c1	12.1*	3.3	-4.7	0.8	0.2	7.3
O=C(Nc1sc2c(c1C(=O)O)CCCC2)c1cccs1	-0.4	18.9	0.2	-5.1	-0.2	10.7
O=C(N/N=C/c1c[nH]c2ccc(Br)cc12)c1ccn(Cc2ccc(Cl)cc2)n1	18.2*	10.2	-0.7	0.4	-5.9	7.2
CCOC(=O)c1sc(NC(=O)c2ccc(S(=O)(=O)N3CCOCC3)cc2)cc1C	20.4*	19.4	4.6	11.6	-89.7	5.4
O=C1/C(=C/c2ccncc2)SC(=S)N1Cc1ccccc1	21.2*	4.7	-0.4	2.6	0.9	0.7
COc1c(Cl)cc(Cl)cc1C(=O)Nc1ccc(NC(=O)c2cccs2)cc1	213.9*	6.5	-1.6	-24.6	-0.2	-5.1
CC[C@@H](CCCc1ccc(OC)cc1)CCC(=O)N(c1ccccc1)c1ccccc1	.	4.6	-0.2	-2.5	0.6	.
COc1cccc(/C=C2\SC(=S)N(N3C(=O)CCCC3=O)C2=O)c1	23.5*	8.2	-2.2	2.0	1.7	7.8
Cc1nc2c(-c3ccc(Cl)cc3)cnn2c(N)c1-c1ccc(F)cc1	6.2	5.1	-12.7	-42.6	0.0	15.1
COc1cc(NC(=O)c2ccc(Cl)cc2)c(OC)cc1Cl	9.7	-1.4	-1.3	-7.3	-2.1	60.3*
Oc1ccc(N2CCN(C(c3cccs3)c3nnnn3CCc3ccccc3)CC2)cc1 (stereo not given)	-3.6	5.6	1.5	20.6*	0.5	-0.5
CCCN1CCN(S(=O)(=O)c2ccc(-c3cc(C)no3)s2)CC1	3.3	-3.9	-4.9	-2.7	-0.3	0.0
Cc1ccc(C(=O)NC(NC(=S)Nc2ccc(S(N)(=O)=O)cc2)C(Cl)(Cl)Cl)cc1 (stereo not given)	19.5*	30.2	6.1	13.6	-0.1	1.9
Nc1nonc1-n1nnc(C(=O)N/N=C/c2ccccn2)c1CNc1ccccc1	-7.2	7.4	-1.5	4.4	0.5	7.8
CN1C2=NCCN2C(=O)c2cc(Cl)ccc21	2.4	-1.9	0.5	6.2	0.5	59.1*
Nc1nc(CSc2nc3ccccc3s2)nc(Nc2ccccc2)n1	.	.	.	.	.	14.9
COc1ccc(C(=O)NC(=S)Nc2ccc(N3CCCC3)cc2)cc1	1.1	-0.2	-0.7	-8.0	-0.1	7.5
COc1cccc(C(=O)Nc2ccc3c(c2)n(C)c(=O)n3C)c1	-0.9	16.0	1.8	3.3	-0.5	47.7*
COCCn1c(SCC(=O)NC2CCCCC2)nc2c(c1=O)SCC2	2.9	-1.9	0.7	2.6	0.0	-1.3
COc1ccc(C=NNc2nc3ccccc3s2)cc1	33.1*	10.4	1.1	-12.2	-3.1	.
COc1ccc(-c2[nH]c(-c3ccc(Cl)cc3)nc2SCC(=O)Nc2nccs2)cc1	11.5*	6.4	-1.8	-6.2	-0.1	62.0*
CCCCN1C(=O)C(CC(=O)NC2CC2)CC(C(=O)N2CCOCC2)=C1C (stereo not given)	.	1.8	0.3	-0.4	-0.7	.
Cc1ccc2c(c1)-c1c(cnn1CC(=O)NCCc1ccccc1F)CO2	.	1.4	-2.6	-3.6	0.1	.
Nc1nonc1-n1nnc(C(=O)N/N=C/c2ccc(OCc3ccccc3F)cc2)c1CN1CCCCC1	15.7*	3.7	-1.3	-0.6	1.0	2.0
SMILES	GRIN3A LBD mod	rCAG RNA binder	ADAM17 inh	ADAM10 inh	proKLK7 act	AHR activator
O=C(CCC(=O)c1ccc(Oc2ccccc2)cc1)Nc1cccc(Cl)c1	1.9	1.2	-0.7	-7.6	0.1	0.7
CCc1ccccc1NC1Nc2cc(C)nn2S1 (stereo not given)	1.0	-1.9	-2.7	-8.0	-0.1	3.7
Cc1onc(-c2ccccc2Cl)c1C(=O)Nc1ccc(Br)cc1	-8.6	0.5	2.1	0.5	0.3	0.1
Cc1sc2nc(SCC(=O)NCc3cccs3)[nH]c(=O)c2c1C	-0.8	3.9	-4.9	3.8	0.2	20.8
CCN(CC)CCCNC(=O)CSc1nc2cccnc2n1C	.	0.8	0.8	-2.4	-0.5	.
CC(C)N=C(Nc1ccc(Cl)cc1)c1cccnc1	1.2	-5.2	-6.9	-5.7	0.3	79.2*
COC(=O)CC(=O)CC(NS(=O)(=O)c1ccc(C)cc1)c1ccccc1 (stereo not given)	.	4.8	1.8	2.9	0.0	.
O=C(COc1ccc2ccccc2c1)Nc1cccc(C(=O)Nc2ccccc2C(=O)O)c1	12.1*	82.8*	4.8	8.3	0.8	7.3
CC1=NN(c2cccc(C(=O)O)c2)C(=O)/C1=C\C=C/c1ccccc1	11.7*	13.9	5.6	14.6	0.3	.
CCn1c(=NC(=O)c2ccc(S(=O)(=O)N(C)C)cc2)sc2cccc(OC)c21	10.3*	1.8	-0.4	2.3	-1.5	7.4
CCCCc1c(-c2ccccc2OC)ncn1C1CCCCC1	.	-1.4	-0.6	-0.1	4.8	.
COc1ccc(-c2cc(=O)oc3cc(OC(C)C(=O)O)ccc23)cc1 (stereo not given)	0.3	11.8	-12.1	-39.3	1.0	2.8
CSc1ncccc1C(=O)Nc1nccs1	0.9	1.5	2.0	-1.1	0.4	21.9
O=C1N2CCc3ccccc3C2CS(=O)(=O)N1CCc1ccccc1 (stereo not given)	.	-0.8	-1.9	5.4	0.5	.
N#C/C(=C/c1ccc(-c2cccc([N+](=O)[O-])c2)o1)C(=O)Nc1nc(-c2cccs2)cs1	22.8*	17.7	-0.9	-1.8	-0.2	.
N#CCSc1nnc(COc2ccc3ccccc3c2)o1	15.0*	-1.1	-2.8	-6.2	0.2	-0.1
Cc1ccc(S(=O)(=O)Nc2ccc3[nH]c(=O)[nH]c3c2)c(C)c1	-0.6	-0.7	-5.2	-5.7	0.6	4.4
CCOC(=O)c1c(C)nc2c3ccccc3ccn12	5.9	3.0	-7.3	-9.6	-0.9	74.6*
O=C(Nc1ccc(Br)cc1)c1cccnc1N1CCCCC1	0.1	-4.2	-6.3	-11.4	0.1	50.1*
Cc1cc2nc(CCN(Cc3cccnc3)C(=S)Nc3ccc(F)cc3)[nH]c2cc1C	26.7*	0.2	0.4	-1.0	0.3	7.8
Cc1cc(OCC(=O)Nc2cccnc2)c2c(C)cc(=O)oc2c1	2.9	0.1	-27.0	-127.5	5.1	63.7*
COC(=O)C1CN(CCc2ccccc2)CCS(=O)(=O)N1Cc1ccc(C(F)(F)F)cc1 (stereo not given)	.	-0.4	-0.7	0.7	-0.1	.
